In all, about 33,000 sequences were measured (“E-score (-0.5 to 0.5)”: median about -0.017, highest 2% from about 0.3 on). Only a selection was taken, and the highest values are over-represented in it overall.
biological target: T1, Sut1 (UniProt P53032); test: PBM E-score (8-mer binding enrichment) (E-score (-0.5 to 0.5)); higher = stronger / more preferred TF binding; conditions: protein concentration: 200 nM; construct: GST-full length
T1 sequence: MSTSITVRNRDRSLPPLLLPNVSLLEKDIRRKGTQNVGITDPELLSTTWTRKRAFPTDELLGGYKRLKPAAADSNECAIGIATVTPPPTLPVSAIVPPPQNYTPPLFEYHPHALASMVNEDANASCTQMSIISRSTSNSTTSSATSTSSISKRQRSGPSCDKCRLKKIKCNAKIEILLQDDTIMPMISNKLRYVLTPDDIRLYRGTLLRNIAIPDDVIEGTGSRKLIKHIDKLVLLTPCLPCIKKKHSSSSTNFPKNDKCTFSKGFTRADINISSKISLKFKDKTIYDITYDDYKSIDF
In short: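 Bound GST-tagged yeast transcription factors, applied at about 100-200 nM to double-stranded universal all-10-mer Agilent arrays, were detected with fluorescent anti-GST. Scans were normalised with masliner. A modified Wilcoxon-Mann-Whitney statistic, the E-score, was assigned to each ungapped eight-base word pooled with its reverse complement by the Universal PBM Analysis Suite.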

Sequence | PBM E-score
CCTTAGGA | -0.0422
ATATTATC | 0.223
AATCCATA | 0.108
CTCCCTCC | -0.2
ACATCTGC | -0.193
GAAATCCC | -0.0066
TCATCGAA | 0.0449
AGGACTTA | -0.0276
ATAAAGAT | 0.328
AAACTAAC | 0.27
GCTAAAGC | -0.0213
CCCTCAGA | -0.309
CGGCGGTA | 0.14
AGTAATTG | 0.0745
CGTCGGAG | 0.422
GCGCTAGC | -0.26
GGATCGGA | 0.277
ACAAATAG | 0.113
CATTGCTC | 0.1
AGAGTTCA | -0.0646
GCAACGCC | -0.114
ATGCATAC | -0.0233
ACAAGTCA | -0.118
AAATAAAT | 0.329
AATATTAT | 0.319

Sequence | PBM E-score
CCGATAAA | 0.343
AATGTCCT | -0.0934
AGTTTACA | 0.106
AATAATAC | 0.202
ACAACTCC | 0.431
AGCCTTCC | -0.158
CTTATATC | 0.222
GTCATAGA | -0.0539
CATATTGA | 0.0287
TGGAGCAA | -0.0175
AGATATAC | 0.0915
ACCTTGAC | -0.143
TCCGTTAA | 0.326
TAATGATA | 0.317
AGGAGCCG | -0.281
ATATAACC | 0.0866
AACGGACG | 0.0275
GGTATGAA | 0.114
AGACTTAA | -0.137
AATCGCAT | 0.0231
AAGTTGTA | 0.0914
GGAAGTCC | 0.159
CATAGCCC | -0.196
GACACGGA | 0.296
GCTTCTTA | 0.0688

Sequence | PBM E-score
CCGCGAAC | 0.0271
ACCCGGTC | -0.124
CGTCCGGA | 0.27
AGTATATG | 0.00722
GTACGGAC | 0.297
CATGAAGC | -0.0952
CAATTATA | 0.164
GGTCCGAC | 0.24
GGAGTTTA | 0.396
ACCCGGAC | 0.323
AGCCGGAC | 0.342
TCCGGGAA | 0.356
AGTGAACA | 0.0388
AGTCCGCC | 0.375
CAAACGGA | 0.302
CCAGTAGA | -0.112
CATTATTC | 0.231
AGACTCTG | -0.137
CCTCGGTA | -0.0533
CCTATAAA | -0.0583
GACAACGC | -0.0716
ACTCCGGG | 0.491
AAACTAAT | 0.292
CACCGGCC | -0.231
GTATACAC | -0.0284

Sequence | PBM E-score
CACTCACG | -0.0637
CAGATACC | -0.149
AATAAGTC | 0.0835
CTCGGATA | 0.126
ATCTCGGA | 0.368
ACCCGCCT | -0.184
CCCGAAAA | 0.177
CCCCGGAC | 0.357
AAATATAA | 0.273
CACCCCGA | 0.134
GAAGCTCA | -0.033
CTTGAACA | 0.0785
CACCCCGG | 0.0471
GCGTCCGA | -0.09
CTATAACC | -0.00144
GACCTTCC | 0.0118
CCTTTGAA | -0.0516
GAAGTTTA | 0.319
ATCCGGAA | 0.303
CGGATAAA | 0.341
ATACGGAC | 0.374
CTATTGGC | -0.227
AGTCCGAA | 0.49
CCGCGGAA | 0.253
ATTTAACA | 0.213

Sequence | PBM E-score
GCTCTACA | -0.121
CGACGCTA | -0.089
ATAAAGAG | 0.0458
GGGAATAA | 0.233
ATCAATTG | 0.197
AACAGAGA | -0.0653
ACTCCCCG | 0.196
ACCTGATC | -0.177
CGGAGTAC | 0.487
GAATATAA | 0.153
AATTGCGT | 0.134
TCCGAAGA | 0.39
ATGAATAC | 0.132
CCGGACTC | 0.476
ATACGGAT | 0.0822
TAATTAGA | 0.218
CCCTGCTC | -0.0773
GGACTTAA | 0.326
TACAGGCA | 0.085
CTGCCAAA | -0.0297
ACTCCTAG | -0.0737
GATTTGAA | 0.142
CTCAGGAG | -0.179
CCGGAGAG | 0.253
CGGGAGAC | 0.132

Sequence | PBM E-score
CCACCCAG | -0.129
ATATGAGG | -0.0891
GGGGCCAC | -0.304
ACCCCGGC | 0.183
CACAAAGG | -0.0165
CTAATTTA | 0.175
TAAACGAA | 0.263
AGGACTGA | -0.109
AGTCTCCA | -0.229
GGAATGAA | 0.166
AGTCCAGA | 0.0785
CACTCCGG | 0.476
ACCGGAGG | 0.133
GGCCCGGA | 0.305
CACAGTAC | -0.0582
ATCGATGG | -0.0596
CGCTCAGC | -0.105
AACAATAA | 0.192
CAACCGGC | -0.0694
CCTCCGTA | 0.0232
ACGGAGAG | 0.247
AGTCCGTC | 0.424
CATCGGCG | -0.137
ACCGGAGA | 0.43
ATAAATAA | 0.321

Sequence | PBM E-score
AGTAATAC | 0.133
GGATTTCA | 0.117
CGTGACCC | -0.111
TAAACTAA | 0.323
CATGTCCC | -0.1
AGCACGCG | 0.0217
ATCAGATG | -0.0902
AATACAAG | 0.123
GGAGGTGA | 0.0437
CAGCCTAC | -0.0545
AAGGAGTA | 0.0607
ATCAACTC | -0.0768
ATTTTAAA | 0.307
CGGAGAGA | 0.317
ACTCCGCG | 0.476
GTCGGACA | 0.271
GAGTCGGC | 0.00136
AAAATGAC | 0.157
AATGTCCG | 0.447
ATCCTAAG | -0.175
AATTTCTA | 0.285
AACCCTAC | -0.287
CTGATTTC | 0.0415
GCGCCTCA | -0.0448
GGAAAATA | 0.226
